The whole screen tested about 5,500 compounds, of which about 2,000 (36%) were called active. Inconclusive results (about 18%) are left out. Cut-off read from the data, not from the text of the source: active = normalized growth mostly below about 0.91 (no sharp cut-off); inconclusive = no clear call, values can overlap the other calls; inactive = mostly above about 0.92. This is one part of the list.
Assay: chemical genetic growth profiling, strain panel (AID 1159580);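 note: tested at 20 µM; growth read once vehicle control cultures reached saturation at 30 °C; 1 = growth at the plate median or of vehicle wells; lower values mean less growth of the strain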
Conditions: growth OD

Measured: normalized growth

NCc1ccc(S(N)(=O)=O)cc1
inactive: S. cerevisiae deletion strains, locus YKL009W, strain mrt4, hits give low values 0.974 | S. cerevisiae deletion strains, locus YKL068W, hits give low values 0.987 | S. cerevisiae deletion strains, locus YKL085W, strain MDH1 (second series), hits give low values 0.982 | S. cerevisiae deletion strains, locus YKL085W, strain MDH1, hits give low values 0.982 | S. cerevisiae deletion strains, locus YKL160W, strain elf1, hits give low values 1.06 | S. cerevisiae deletion strains, locus YKL190W, strain CNB1, hits give low values 1.01 | S. cerevisiae deletion strains, locus YKR001C, strain vps1, hits give low values 1.02 | S. cerevisiae deletion strains, locus YKR026C, strain gcn3, hits give low values 1.01 | S. cerevisiae deletion strains, locus YKR091W, strain srl3, hits give low values 1 | S. cerevisiae deletion strains, locus YLL001W, strain dnm1, hits give low values 1.05 | S. cerevisiae deletion strains, locus YLL026W, hits give low values 1 | S. cerevisiae deletion strains, locus YLL041C, strain sdh2, hits give low values 0.996 | S. cerevisiae deletion strains, locus YLR027C, strain aat2, hits give low values 1.01 | S. cerevisiae deletion strains, locus YLR039C, strain RIC1, hits give low values 0.986 | S. cerevisiae deletion strains, locus YLR058C, strain SHM2, hits give low values 0.984 | S. cerevisiae deletion strains, locus YLR102C, strain apc9, hits give low values 0.988 | S. cerevisiae deletion strains, locus YLR113W, strain HOG1, hits give low values 1.01 | S. cerevisiae deletion strains, locus YLR221C, strain rsa3, hits give low values 1.05 | S. cerevisiae deletion strains, locus YLR258W, strain gsy2, hits give low values 1.01 | S. cerevisiae deletion strains, locus YLR262C, strain YPT6 (second series), hits give low values 1.04 | S. cerevisiae deletion strains, locus YLR262C, strain YPT6, hits give low values 1.02 | S. cerevisiae deletion strains, locus YLR268W, strain sec22, hits give low values 0.988 | S. cerevisiae deletion strains, locus YLR320W, strain mms22, hits give low values 1.06 | S. cerevisiae deletion strains, locus YLR330W, strain CHS5, hits give low values 0.989 | S. cerevisiae deletion strains, locus YLR342W, strain FKS1 (second series), hits give low values 1 | S. cerevisiae deletion strains, locus YLR342W, strain FKS1, hits give low values 1.01 | S. cerevisiae deletion strains, locus YLR357W, strain rsc2, hits give low values 1.01 | S. cerevisiae deletion strains, locus YLR370C, strain arc18, hits give low values 1.01 | S. cerevisiae deletion strains, locus YLR371W, strain rom2, hits give low values 0.985 | S. cerevisiae deletion strains, locus YLR384C, strain iki3, hits give low values 1.01 | S. cerevisiae deletion strains, locus YLR418C, strain cdc73, hits give low values 0.954 | S. cerevisiae deletion strains, locus YML016C, strain PPZ1, hits give low values 0.995 | S. cerevisiae deletion strains, locus YML032C, strain rad52, hits give low values 0.99 | S. cerevisiae deletion strains, locus YML120C, strain ndi1, hits give low values 1.04 | S. cerevisiae deletion strains, locus YML124C, strain tub3, hits give low values 0.99 | S. cerevisiae deletion strains, locus YMR058W, strain fet3, hits give low values 1.02 | S. cerevisiae deletion strains, locus YMR078C, strain ctf18, hits give low values 0.978 | S. cerevisiae deletion strains, locus YMR125W, strain sto1, hits give low values 1.04 | S. cerevisiae deletion strains, locus YMR129W, hits give low values 1 | S. cerevisiae deletion strains, locus YMR205C, strain PFK2, hits give low values 1.05 | S. cerevisiae deletion strains, locus YMR223W, strain ubp8, hits give low values 0.962 | S. cerevisiae deletion strains, locus YMR231W, strain pep5, hits give low values 0.993 | S. cerevisiae deletion strains, locus YMR263W, strain SAP30, hits give low values 0.999 | S. cerevisiae deletion strains, locus YMR307W, strain GAS1, hits give low values 1.01 | S. cerevisiae deletion strains, locus YNL067W, strain RPL9B, hits give low values 1 | S. cerevisiae deletion strains, locus YNL071W, strain lat1, hits give low values 1.01 | S. cerevisiae deletion strains, locus YNL153C, strain GIM3, hits give low values 1.01 | S. cerevisiae deletion strains, locus YNL183C, strain NPR1, hits give low values 0.956 | S. cerevisiae deletion strains, locus YNL209W, strain ssb2, hits give low values 1 | S. cerevisiae deletion strains, locus YNL233W, strain BNI4, hits give low values 0.99 | S. cerevisiae deletion strains, locus YNL248C, strain rpa49, hits give low values 1.04 | S. cerevisiae deletion strains, locus YNL250W, strain rad50, hits give low values 0.967 | S. cerevisiae deletion strains, locus YNL271C, strain bni1, hits give low values 0.985 | S. cerevisiae deletion strains, locus YNL298W, strain CLA4, hits give low values 0.991 | S. cerevisiae deletion strains, locus YNL307C, strain MCK1, hits give low values 0.992 | S. cerevisiae deletion strains, locus YNL322C, strain KRE1 (second series), hits give low values 1.02 | S. cerevisiae deletion strains, locus YNL322C, strain KRE1, hits give low values 0.999 | S. cerevisiae deletion strains, locus YNR049C, strain mso1, hits give low values 0.999 | S. cerevisiae deletion strains, locus YNR052C, strain pop2, hits give low values 0.987 | S. cerevisiae deletion strains, locus YOL006C, strain TOP1, hits give low values 0.97 | S. cerevisiae deletion strains, locus YOL012C, strain htz1 1.28 | S. cerevisiae deletion strains, locus YOL147C, strain pex11, hits give low values 0.985 | S. cerevisiae deletion strains, locus YOR001W, strain rrp6, hits give low values 0.972 | S. cerevisiae deletion strains, locus YOR061W, strain CKA2, hits give low values 0.993 | S. cerevisiae deletion strains, locus YOR069W, strain VPS5, hits give low values 0.99 | S. cerevisiae deletion strains, locus YOR070C, strain gyp1, hits give low values 1.01 | S. cerevisiae deletion strains, locus YOR080W, strain dia2, hits give low values 0.996 | S. cerevisiae deletion strains, locus YOR083W, strain WHI5, hits give low values 1.06 | S. cerevisiae deletion strains, locus YOR106W, strain vam3, hits give low values 1.06 | S. cerevisiae deletion strains, locus YOR136W, strain idh2, hits give low values 0.992 | S. cerevisiae deletion strains, locus YOR144C, strain elg1, hits give low values 0.987 | S. cerevisiae deletion strains, locus YOR184W, strain ser1, hits give low values 1 | S. cerevisiae deletion strains, locus YOR231W, strain MKK1, hits give low values 1.01 | S. cerevisiae deletion strains, locus YOR265W, strain rbl2, hits give low values 1.02 | S. cerevisiae deletion strains, locus YOR270C, strain vph1, hits give low values 1.06 | S. cerevisiae deletion strains, locus YOR290C, strain snf2, hits give low values 1.02 | S. cerevisiae deletion strains, locus YOR316C, strain cot1, hits give low values 0.993 | S. cerevisiae deletion strains, locus YPL051W, strain arl3, hits give low values 1.03 | S. cerevisiae deletion strains, locus YPL055C, strain LGE1, hits give low values 1.01 | S. cerevisiae deletion strains, locus YPL078C, strain atp4, hits give low values 1.06 | S. cerevisiae deletion strains, locus YPL106C, strain sse1, hits give low values 1.03 | S. cerevisiae deletion strains, locus YPL240C, strain hsp82, hits give low values 1.01 | S. cerevisiae deletion strains, locus YPL241C, strain CIN2, hits give low values 0.998 | S. cerevisiae deletion strains, locus YPL256C, strain CLN2, hits give low values 1.01 | S. cerevisiae deletion strains, locus YPR119W, strain clb2, hits give low values 0.993 | S. cerevisiae deletion strains, locus YPR141C, strain kar3, hits give low values 0.976 | S. cerevisiae deletion strains, locus YPR163C, strain tif3, hits give low values 0.995 | S. cerevisiae deletion strains, locus YPR167C, strain met16, hits give low values 0.99 | S. cerevisiae deletion strains, strain wtn01, hits give low values 0.987 | S. cerevisiae strains, strain wild type, hits give low values 1.01
